According to PubChem BioAssay (EPA / NIEHS):
Calls of active or inactive are those of the source. How the source made its calls: active means hit-call score of the fitted dose curve at least 0.9, where 1 is the maximum; inactive means score below 0.9.

Assay: ATG_ISRE_CIS: Attagene CIS-FACTORIAL HepG2 Assay for human Interferon Regulatory Factor 1 (IRF1) binding to an Interferon-Stimulated Response Element (ISRE) (AID 2282948)
Details: HepG2 ISRE cis-reporter (Attagene), mRNA transcription readout; actives raise or lower the signal
Method: ATG_CIS is a cell-based, multiplexed-readout assay that uses HepG2, a human liver cell line, with measurements taken at 24 hours after chemical dosing in a 24-well plate.ATG_ISRE_CIS is one of 52 assay component(s) measured or calculated from the ATG_CIS assay. It is designed to make measurements of mRNA induction, a form of inducible reporter, as detected with fluorescence intensity signals by Reverse transcription polymerase chain reaction (RT-PCR) and Capillary electrophoresis technology.Data from the assay component ATG_ISRE_CIS was analyzed into 1 assay endpoint. This assay endpoint, ATG_ISRE_CIS, was analyzed with bidirectional fitting relative to DMSO as the negative control and baseline of activity. Using a type of inducible reporter, measures of mRNA for gain or loss-of-signal activity can be used to understand the reporter gene at the transcription factor-level as they relate to the gene IRF1. Furthermore, this assay endpoint can be referred to as a primary readout, because this assay has produced multiple assay endpoints where this one serves a reporter gene function. To generalize the intended target to other relatable targets, this assay endpoint is annotated to the dna binding intended target family, where the subfamily is interferon regulatory factors.
Human liver HepG2 cells are transiently transfected with multiple reporter transcription units (MRTUs) in 6-well plates using FuGene 6 reagent (Roche; 3 ml FuGene/1 mg DNA). The MRTU constructs are regulated by a cis-regulating element (promoter). […] A major difference between the CIS and TRANS system is that in CIS activities of endogenous TFs are measured, whereas the TRANS assay evaluates changes in activities of exogenous, chimeric NR-Gal4 proteins. […] At the end of 24 hour incubation, total RNA was isolated using TriZol reagent (Invitrogen). The isolated RNA is then reverse-transcribed using oligo(dT) primer and Mo-MLV reverse transcriptase (Invitrogen) with DNAse I (Ambion) treatment for 30 min. The one-tenth of the produced cDNA was amplified by PCR using Taq DNA polymerase (Invitrogen) and two reporter sequence-specific primers. The PCR products were fluorescently labeled by primer extension with 6-arboxyfluorescein (6-FAM) 5'-labeled reporter sequence-specific primer (2 min at 95 C, 20 s at 68 C and 10 min at 72 C) and these products were digested with 5U of HpaI (New England Biolabs) for 2h at 37 C. The fragments were purified using Qiaquick PCR columns (Qiagen), analyzed on an ABI 3130xL genetic analyzer (Applied Biosystems) with peak positions identified by using a set of X-rhodamine (ROX)-labeled MapMarker1000 molecular weight standards (BioVentures). The raw capillary electrophoresis data was processed using Attagraph software (Attagene).
In the case of COC(=O)c1ccc(C)cc1C1=NC(C)(C(C)C)C(=O)N1 (stereo not given) (tested in a mixture with another compound), the outcome was “inactive”.
With CCCCCCCCc1ccc(S(=O)(=O)O)cc1 the outcome was “inactive”.
With CC(C)c1ccccc1O the outcome was “inactive”.
For CC(C)=CCCC(C)CC(=O)O (stereo not given), the outcome was “inactive”.
For CCCCC(CC)C(=O)OC(C)C (stereo not given), the outcome was “inactive”.
With CCCCCCCCN1CCCC1=O the outcome was “inactive”.
For O=CCc1ccccc1, the outcome was “inactive”.
For CN(C)c1cccc(O)c1, the outcome was “inactive”.
In the case of COC(CC(C)CCCC(C)(C)O)OC (stereo not given), the outcome was “inactive”.
With CC(Oc1cc(Cl)ccc1Cl)C(=O)O (stereo not given) the outcome was “inactive”.
In the case of O=CN1CCOCC1, the outcome was “inactive”.
For CCCC(C)=O, the outcome was “inactive”.
For C=C(CC(=O)O)C(=O)O, the outcome was “inactive”.
With CC1=C(Br)C(=O)C(Br)=C/C1=C(/c1ccccc1S(=O)(=O)O)c1cc(Br)c(O)c(Br)c1C the outcome was “inactive”.
For CC=Cc1ccc(OC)c(OC)c1, the outcome was “inactive”.
For COc1ccc(COC(C)=O)cc1, the outcome was “inactive”.
For CC(C)(C)C1=CC(=O)C(C(C)(C)C)=CC1=O, the AC50 was 71.2 µM (active).
With CC(C)(C)CC(C)(C)c1ccc(OCCOCC[N+](C)(C)Cc2ccccc2)cc1 the outcome was “inactive”.
For CCC(=O)O[C@@H]1C[C@H]2CC[C@]1(C)C2(C)C, the outcome was “inactive”.
In the case of COc1cc(Cl)c(OC)cc1N, the outcome was “inactive”.
In the case of C[C@H]1C[C@@H](O)CC(C)(C)C1, the outcome was “inactive”.
With CCCCC1(COC(=O)CCC(=O)O)C(=O)N(c2ccccc2)N(c2ccccc2)C1=O the outcome was “inactive”.
With O=C(O)CCCCCCCCC(=O)O the outcome was “inactive”.
For Cc1cc(CCC(=O)OCCOCCOCCOC(=O)CCc2cc(C)c(O)c(C(C)(C)C)c2)cc(C(C)(C)C)c1O, the outcome was “inactive”.
For C=CCN(CC=C)CC=C, the outcome was “inactive”.
In the case of O=C(O)c1cc(C(=O)O)cc([N+](=O)[O-])c1, the outcome was “inactive”.
With CCCCCC(C=O)=Cc1ccccc1 the AC50 was 160 µM (active).
In the case of CC1(C)O[C@@H]2C[C@H]3[C@@H]4CCC5=CC(=O)C=C[C@]5(C)[C@@]4(F)[C@@H](O)C[C@]3(C)[C@]2(C(=O)CO)O1, the outcome was “inactive”.
In the case of C1=CC2C3C=CC(C3)C2C1 (stereo not given), the outcome was “inactive”.
In the case of CCC(C)=O, the outcome was “inactive”.
For c1ccc(CN(Cc2ccccc2)Cc2ccccc2)cc1, the outcome was “inactive”.
With C=Cc1ccc(C)cc1 the outcome was “inactive”.
With Clc1cc(Cl)c(-c2c(Cl)c(Cl)cc(Cl)c2Cl)cc1Cl the outcome was “inactive”.
For CC(C)CCCCCCc1ccc(OCCOCCO)cc1, the outcome was “inactive”.
For CC(C)C(OC(=O)c1ccccc1)C(C)(C)COC(=O)c1ccccc1 (stereo not given), the outcome was “inactive”.
In the case of CCOC(=O)C(C#N)=C(c1ccccc1)c1ccccc1, the outcome was “inactive”.
In the case of C[Si](C)(C)O[Si](C)(C)C, the outcome was “inactive”.
For COC(C)(C)CCCC(C)CC=O (stereo not given), the outcome was “inactive”.
In the case of NCC1CCCC(CN)C1 (stereo not given), the outcome was “inactive”.
In the case of CCC1(C)NC(=O)NC1=O (stereo not given), the outcome was “inactive”.
